From ChEMBL document CHEMBL4513156, “CO-ADD screening of NCPRI (Romania) compounds”
Results with a measured potency or affinity are listed apart.

What follows are molecules tested on Klebsiella pneumoniae. Details: Concentration 32 ug.mL-1; ASSAY_TEST Inhibition of Bacterial Growth; detection method Absorption (OD600); MEDIA CAMHB; plate type 384well; NBS; CORNING #3640; time 18 hr.

**Q.** How did the Inhibition turn out when CC(C)(C)[Si](C)(C)O[C@H](/C=C/[C@@H]1[C@@H](CC=NNC(=O)c2ccncc2)[C@@H](O)C[C@H]1O[Si](C)(C)C(C)(C)C)CCc1ccccc1 was run?
**A.** Its Inhibition is 11.71%.

**Q.** How did the Inhibition turn out when O=C(NNC(=O)[C@@H]1C[C@H](C(=O)O)[C@@H]2CC=C[C@@H]21)c1ccncc1 was run?
**A.** Its Inhibition is 15.82%.

**Q.** CC(C)(C)[Si](C)(C)OCC1C2C[C@H]3C1[C@@H]3/C2=N/NC(=O)c1ccncc1 (some centres not stated) was tested. Which Inhibition did it give?
**A.** Its Inhibition is 15.16%.

**Q.** Which Inhibition does the source give for O=C(NNC(=O)c1ccc([N+](=O)[O-])cc1C(=O)O)c1ccncc1 here?
**A.** The Inhibition was 17.92%.

**Q.** How did the Inhibition turn out when O=C(NN=CC[C@@H]1[C@@H](/C=C/[C@@H](O)CCc2ccccc2)[C@H](OC(=O)c2ccccc2)C[C@@H]1O)c1ccncc1 was run?
**A.** The Inhibition was 14.41%.

**Q.** With O=C(N/N=C1/C[C@@H]2[C@H](C1)[C@H](OC(=O)c1ccccc1)C[C@@H]2OC(=O)c1ccccc1)c1ccncc1 as the molecule, how does the Inhibition read?
**A.** The Inhibition was 10.86%.

**Q.** How did the Inhibition turn out when O=C(NN=C[C@H]1[C@H]2CC(O)OC[C@H]2C[C@H]1O)c1ccncc1 (some centres not stated) was run?
**A.** Its Inhibition is 2.56%.

**Q.** O=C(N/N=C1\C[C@@H]2[C@H](COC(c3ccccc3)(c3ccccc3)c3ccccc3)C[C@H](CO)[C@@H]2C1)c1ccncc1 was tested. Which Inhibition did it give?
**A.** Its Inhibition is 2.31%.

**Q.** For O=C(N/N=C1/C[C@H]2[C@H](CO)[C@@H]1C[C@@H]2Cl)c1ccncc1, which Inhibition is on record?
**A.** The Inhibition was 18.7%.

**Q.** O=C(N/N=C/C[C@@H]1[C@@H](/C=N/NC(=O)c2ccncc2)[C@H](O)C[C@@H]1O)c1ccncc1 was tested. Which Inhibition did it give?
**A.** The Inhibition was 9.84%.

**Q.** With O=C(NN=CC[C@@H]1[C@@H](/C=C/[C@@H](O)CCc2ccccc2)[C@H](O)C[C@@H]1O)c1ccncc1 as the molecule, how does the Inhibition read?
**A.** Its Inhibition is 16.12%.

**Q.** With O=C(NN=C[C@H]1[C@@H]2CCO[C@@H]2C[C@@H]1O)c1ccncc1 as the molecule, how does the Inhibition read?
**A.** The Inhibition was 9.72%.

**Q.** How did the Inhibition turn out when O=C(N/N=C1\C[C@@H]2[C@@H](CO)[C@H]1C[C@H]2Cl)c1ccncc1 was run?
**A.** Its Inhibition is 21.63%.

**Q.** With O=C(N/N=C1/C2C[C@H]3C(C2CO)[C@H]13)c1ccncc1 (some centres not stated) as the molecule, how does the Inhibition read?
**A.** The Inhibition was 15.76%.

**Q.** For O=C(NN=CC[C@@H]1[C@@H](COC2CCCCO2)[C@H](OC2CCCCO2)C[C@@H]1O)c1ccncc1 (some centres not stated), which Inhibition is on record?
**A.** Its Inhibition is 4.99%.

**Q.** Which Inhibition does the source give for O=C(N/N=C/COc1cccc(Cl)c1)c1ccncc1 here?
**A.** The Inhibition was 5.99%.

**Q.** How did the Inhibition turn out when O=C(NNC(=O)[C@@H]1C[C@H](C(=O)O)[C@@H]2CCC[C@@H]21)c1ccncc1 was run?
**A.** Its Inhibition is 17.49%.

**Q.** For O=C(N/N=C1/C[C@@H]2[C@@H](C(=O)O)[C@H]1C[C@H]2Cl)c1ccncc1, which Inhibition is on record?
**A.** Its Inhibition is 18.24%.

**Q.** Which Inhibition does the source give for O=C(N/N=C1/C2C[C@H]3C(C2C(=O)O)[C@@H]13)c1ccncc1 (some centres not stated) here?
**A.** The Inhibition was 8.85%.

**Q.** Which Inhibition does the source give for O=C1C[C@H]2[C@H](/C=N/NC(=O)c3ccncc3)[C@H](C[C@@H]2Cl)O1 here?
**A.** The Inhibition was 20.57%.

**Q.** Which Inhibition does the source give for O=C(N/N=C/C[C@@H]1[C@@H](CO)[C@H](O)C[C@@H]1O)c1ccncc1 here?
**A.** Its Inhibition is 16.63%.

**Q.** For NNC(=O)c1ccncc1 [ISONIAZID], which Inhibition is on record?
**A.** The Inhibition was 18.82%.

**Q.** With O=C1C[C@@H]2[C@@H](C=NNC(=O)c3ccncc3)[C@@H](C[C@H]2Cl)O1 as the molecule, how does the Inhibition read?
**A.** Its Inhibition is 20.62%.

**Q.** CC(C)(C)[Si](C)(C)OC[C@H]1[C@H](CC=NNC(=O)c2ccncc2)[C@H](O)C[C@@H]1O[Si](C)(C)C(C)(C)C was tested. Which Inhibition did it give?
**A.** Its Inhibition is 19.31%.

**Q.** How did the Inhibition turn out when O=C(NNC(c1ccccc1)(c1ccccc1)c1ccccc1)c1ccncc1 was run?
**A.** The Inhibition was 4.48%.

The molecules below were run on Candida albicans. Details: 32 ug/mL.

**Q.** With O=C(N/N=C1/C[C@@H]2[C@H](COC(c3ccccc3)(c3ccccc3)c3ccccc3)C[C@H](COC(c3ccccc3)(c3ccccc3)c3ccccc3)[C@@H]2C1)c1ccncc1 as the molecule, how does the Inhibition read?
**A.** The Inhibition was 2.84%.

**Q.** With O=C(NN=CC[C@H]1[C@H](CO)[C@@H](O)C[C@H]1O)c1ccncc1 as the molecule, how does the Inhibition read?
**A.** The Inhibition was 0.85%.

**Q.** How did the Inhibition turn out when O=C(NNC(=O)c1cccc([N+](=O)[O-])c1C(=O)O)c1ccncc1 was run?
**A.** The Inhibition was 1.9%.

**Q.** O=C(ON/N=C/[C@@H]1[C@@H]2C[C@H](Cl)[C@H]1C[C@H]2O)c1ccncc1 was tested. Which Inhibition did it give?
**A.** Its Inhibition is 5.82%.

**Q.** Which Inhibition does the source give for O=C(N/N=C/CCCO)c1ccncc1 here?
**A.** Its Inhibition is 0.75%.

**Q.** O=C(N/N=C/C[C@@H]1[C@@H](/C=C/[C@@H](O)COc2cccc(Cl)c2)[C@H](O)C[C@@H]1O)c1ccncc1 was tested. Which Inhibition did it give?
**A.** Its Inhibition is 0.21%.

**Q.** Which Inhibition does the source give for COC(=O)CCCCCC[C@@H]1[C@@H](/C=N/NC(=O)c2ccncc2)[C@H](O)C[C@@H]1O here?
**A.** The Inhibition was 0.11%.

**Q.** For O=C(N/N=C1\CC[C@@H]2[C@H]1[C@H](OC(=O)c1ccccc1)C[C@@H]2OC(=O)c1ccccc1)c1ccncc1, which Inhibition is on record?
**A.** Its Inhibition is 12.8%.

**Q.** For O=C(N/N=C/[C@@H]1C[C@H](CO)[C@@H]2CCC[C@@H]21)c1ccncc1, which Inhibition is on record?
**A.** The Inhibition was 0.02%.

**Q.** How did the Inhibition turn out when COC(=O)C[C@H]1[C@H](/C=N\NC(=O)c2ccncc2)[C@@H](O[Si](C)(C)C(C)(C)C)C[C@@H]1Cl was run?
**A.** The Inhibition was 1.67%.

**Q.** Which Inhibition does the source give for O=C(N/N=C/C[C@@H]1[C@@H](/C=C/[C@@H](O)COc2ccccc2)[C@H](O)C[C@@H]1O)c1ccncc1 here?
**A.** The Inhibition was 0.82%.

**Q.** How did the Inhibition turn out when COC(=O)CCCCCC[C@@H]1[C@@H](/C=N/NC(=O)c2ccncc2)[C@H](OC(=O)c2ccccc2)C[C@@H]1O was run?
**A.** Its Inhibition is 0.87%.

**Q.** For CC(C)(C)[Si](C)(C)O[C@H](/C=C/[C@@H]1[C@@H](CC=NNC(=O)c2ccncc2)[C@@H](O)C[C@H]1O[Si](C)(C)C(C)(C)C)CCc1ccccc1, which Inhibition is on record?
**A.** The Inhibition was 0.84%.

**Q.** How did the Inhibition turn out when O=C(NNC(=O)[C@@H]1C[C@H](C(=O)O)[C@@H]2CC=C[C@@H]21)c1ccncc1 was run?
**A.** Its Inhibition is 1.29%.

**Q.** With CC(C)(C)[Si](C)(C)OCC1C2C[C@H]3C1[C@@H]3/C2=N/NC(=O)c1ccncc1 (some centres not stated) as the molecule, how does the Inhibition read?
**A.** Its Inhibition is -2%.

**Q.** With O=C(NNC(=O)c1ccc([N+](=O)[O-])cc1C(=O)O)c1ccncc1 as the molecule, how does the Inhibition read?
**A.** The Inhibition was 3.64%.

**Q.** O=C(NN=CC[C@@H]1[C@@H](/C=C/[C@@H](O)CCc2ccccc2)[C@H](OC(=O)c2ccccc2)C[C@@H]1O)c1ccncc1 was tested. Which Inhibition did it give?
**A.** The Inhibition was 5.97%.

**Q.** O=C(N/N=C1/C[C@@H]2[C@H](C1)[C@H](OC(=O)c1ccccc1)C[C@@H]2OC(=O)c1ccccc1)c1ccncc1 was tested. Which Inhibition did it give?
**A.** The Inhibition was 16.2%.

**Q.** How did the Inhibition turn out when O=C(NN=C[C@H]1[C@H]2CC(O)OC[C@H]2C[C@H]1O)c1ccncc1 (some centres not stated) was run?
**A.** The Inhibition was 3.89%.

**Q.** How did the Inhibition turn out when O=C(N/N=C1\C[C@@H]2[C@H](COC(c3ccccc3)(c3ccccc3)c3ccccc3)C[C@H](CO)[C@@H]2C1)c1ccncc1 was run?
**A.** Its Inhibition is 12.2%.

**Q.** Which Inhibition does the source give for O=C(N/N=C1/C[C@H]2[C@H](CO)[C@@H]1C[C@@H]2Cl)c1ccncc1 here?
**A.** The Inhibition was 2.15%.

**Q.** For O=C(N/N=C/C[C@@H]1[C@@H](/C=N/NC(=O)c2ccncc2)[C@H](O)C[C@@H]1O)c1ccncc1, which Inhibition is on record?
**A.** Its Inhibition is 0.98%.

**Q.** For O=C(NN=CC[C@@H]1[C@@H](/C=C/[C@@H](O)CCc2ccccc2)[C@H](O)C[C@@H]1O)c1ccncc1, which Inhibition is on record?
**A.** The Inhibition was -1.24%.

**Q.** With O=C(NN=C[C@H]1[C@@H]2CCO[C@@H]2C[C@@H]1O)c1ccncc1 as the molecule, how does the Inhibition read?
**A.** The Inhibition was 2.27%.

**Q.** With O=C(N/N=C1\C[C@@H]2[C@@H](CO)[C@H]1C[C@H]2Cl)c1ccncc1 as the molecule, how does the Inhibition read?
**A.** Its Inhibition is -0.38%.

**Q.** O=C(N/N=C1/C2C[C@H]3C(C2CO)[C@H]13)c1ccncc1 (some centres not stated) was tested. Which Inhibition did it give?
**A.** The Inhibition was 0.37%.

**Q.** O=C(NN=CC[C@@H]1[C@@H](COC2CCCCO2)[C@H](OC2CCCCO2)C[C@@H]1O)c1ccncc1 (some centres not stated) was tested. Which Inhibition did it give?
**A.** The Inhibition was 1.39%.

**Q.** How did the Inhibition turn out when O=C(N/N=C/COc1cccc(Cl)c1)c1ccncc1 was run?
**A.** Its Inhibition is 1.44%.

**Q.** With O=C(NNC(=O)[C@@H]1C[C@H](C(=O)O)[C@@H]2CCC[C@@H]21)c1ccncc1 as the molecule, how does the Inhibition read?
**A.** The Inhibition was 2.57%.

**Q.** For O=C(N/N=C1/C[C@@H]2[C@@H](C(=O)O)[C@H]1C[C@H]2Cl)c1ccncc1, which Inhibition is on record?
**A.** Its Inhibition is 7.78%.

**Q.** With O=C(N/N=C1/C2C[C@H]3C(C2C(=O)O)[C@@H]13)c1ccncc1 (some centres not stated) as the molecule, how does the Inhibition read?
**A.** The Inhibition was 0.22%.

**Q.** Which Inhibition does the source give for O=C1C[C@H]2[C@H](/C=N/NC(=O)c3ccncc3)[C@H](C[C@@H]2Cl)O1 here?
**A.** Its Inhibition is 3.46%.

**Q.** How did the Inhibition turn out when O=C(N/N=C/C[C@@H]1[C@@H](CO)[C@H](O)C[C@@H]1O)c1ccncc1 was run?
**A.** The Inhibition was 0.37%.

**Q.** Which Inhibition does the source give for NNC(=O)c1ccncc1 [ISONIAZID] here?
**A.** Its Inhibition is 0.98%.

**Q.** For O=C1C[C@@H]2[C@@H](C=NNC(=O)c3ccncc3)[C@@H](C[C@H]2Cl)O1, which Inhibition is on record?
**A.** Its Inhibition is 2.47%.

**Q.** For CC(C)(C)[Si](C)(C)OC[C@H]1[C@H](CC=NNC(=O)c2ccncc2)[C@H](O)C[C@@H]1O[Si](C)(C)C(C)(C)C, which Inhibition is on record?
**A.** The Inhibition was 3.64%.

**Q.** With O=C(NNC(c1ccccc1)(c1ccccc1)c1ccccc1)c1ccncc1 as the molecule, how does the Inhibition read?
**A.** Its Inhibition is 3.62%.
